# Reference: PubChem BioAssay (EPA / NIEHS)
# Several values for one entry are separate records, joined by “and”; a condition that tells them apart may be missing. Equal entries are not always repeated. Some compounds were tested as several samples or in several runs, with calls that do not always agree. Activity calls are given as the source filed them. How the source made its calls: active means hit-call score of the fitted dose curve at least 0.9, where 1 is the maximum; inactive means score below 0.9.
# Assay: CCTE_Shafer_MEA_dev_burst_rate: CCTE's Neural Network Formation Assay for Burst Rate, Shafer Lab (AID 2284042);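 on AC50: potency for loss of burst rate below DMSO control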
# In short: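 Exposure ran continuously over 12 days of network development in rat cortical cultures, with compound refreshed during full media changes on DIV 5 and 9. Single-electrode bursts per recording time, well-mean over active electrodes, trapezoidal AUC across days 5–12, fitted downward relative to DMSO.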
Structure (SMILES),AC50,outcome
Cc1c(F)c(F)c(COC(=O)C2C(/C=C(\Cl)C(F)(F)F)C2(C)C)c(F)c1F (centres undefined),716 nM (active),
CNC(=O)ON=CC(C)(C)SC,,inactive
CCOC(=O)CC(SP(=S)(OC)OC)C(=O)OCC (centres undefined),22.7 µM (active) and 2.98 µM (active),

# Assay: CCTE_Shafer_MEA_dev_per_burst_interspike_interval: CCTE's Neural Network Formation Assay for Burst Interspike Interval, Shafer Lab (AID 2284044);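 further: mean spike spacing inside bursts as AUC over recordings on days 5 7 9 12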;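 on AC50: potency for a decrease of within-burst interspike interval below DMSO level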
# In short: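 Mean interspike interval within single-electrode bursts, averaged over bursting electrodes, from rat cortical cultures on MEA plates recorded on days 5, 7, 9 and 12. Continuous compound exposure from plating; trapezoidal AUC fitted downward relative to DMSO.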
Structure (SMILES),AC50,outcome
CN(C)C(=S)SSC(=S)N(C)C,0.0227 µM (active),
CCCCOC(=O)c1ccccc1C(=O)OCCCC,,inactive
CCNc1nc(Cl)nc(NC(C)C)n1,,inactive
C=CCC1=C(C)C(OC(=O)C2C(C=C(C)C)C2(C)C)CC1=O (centres undefined),,inactive
C=CC1(C)OC(=O)N(c2cc(Cl)cc(Cl)c2)C1=O (centres undefined),,inactive
CCCCNC(=O)n1c(NC(=O)OC)nc2ccccc21,,inactive
COc1ccc(C(c2ccc(OC)cc2)C(Cl)(Cl)Cl)cc1,,inactive
COC(=O)N(OC)c1ccccc1COc1ccn(-c2ccc(Cl)cc2)n1,269 nM (active) and 50 nM (active),
CCOc1cc(Oc2ccc(C(F)(F)F)cc2Cl)ccc1[N+](=O)[O-],11.4 µM (active),
CO/C=C(/C(=O)OC)c1ccccc1Oc1cc(Oc2ccccc2C#N)ncn1,2.3 µM (active) and 2.54 µM (active),
COP(N)(=O)SC (centres undefined),,inactive
Cc1ccc(-c2c(Cl)nc(C#N)n2S(=O)(=O)N(C)C)cc1,,inactive
CC(C)(C)c1ccc(CSc2cnn(C(C)(C)C)c(=O)c2Cl)cc1,0.00498 µM (active),
COP(=S)(OC)Oc1nc(Cl)c(Cl)cc1Cl,,inactive
CCCCNC(=O)OCC#CI,7.65 µM (active) and 1.63 µM (active),
CCCCC(CC)COC(=O)c1ccccc1C(=O)OCC(CC)CCCC (centres undefined),9.06 µM (active),inactive
C=CCC1=C(C)[C@@H](OC(=O)[C@@H]2[C@@H](C=C(C)C)C2(C)C)CC1=O,,inactive
N#Cc1nn(-c2c(Cl)cc(C(F)(F)F)cc2Cl)c(N)c1S(=O)C(F)(F)F (centres undefined),,inactive
Cc1c(F)c(F)c(COC(=O)C2C(/C=C(\Cl)C(F)(F)F)C2(C)C)c(F)c1F (centres undefined),,inactive
CNC(=O)ON=CC(C)(C)SC,,inactive
CCOC(=O)CC(SP(=S)(OC)OC)C(=O)OCC (centres undefined),3.72 µM (active),inactive

# Assay: CCTE_Shafer_MEA_dev_burst_duration_mean: CCTE's Neural Network Formation Assay for Mean Burst Duration, Shafer Lab (AID 2284045);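 on AC50: curve fitted for loss meaning shorter burst duration than DMSO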
# In short: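 Primary rat cortical neurons on 48-well 16-electrode MEA plates, exposed from day 0 with renewal at DIV 5 and 9; spontaneous activity recorded on days 5, 7, 9, 12. Well-mean burst duration across bursting electrodes, collapsed as trapezoidal AUC; DMSO baseline.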
Structure (SMILES),AC50,outcome
CN(C)C(=S)SSC(=S)N(C)C,1.55 nM (active),
CCCCOC(=O)c1ccccc1C(=O)OCCCC,,inactive
CCNc1nc(Cl)nc(NC(C)C)n1,,inactive
C=CCC1=C(C)C(OC(=O)C2C(C=C(C)C)C2(C)C)CC1=O (centres undefined),,inactive
C=CC1(C)OC(=O)N(c2cc(Cl)cc(Cl)c2)C1=O (centres undefined),,inactive
CCCCNC(=O)n1c(NC(=O)OC)nc2ccccc21,,inactive
COc1ccc(C(c2ccc(OC)cc2)C(Cl)(Cl)Cl)cc1,,inactive
COC(=O)N(OC)c1ccccc1COc1ccn(-c2ccc(Cl)cc2)n1,129 nM (active),inactive
CCOc1cc(Oc2ccc(C(F)(F)F)cc2Cl)ccc1[N+](=O)[O-],6990 nM (active),
CO/C=C(/C(=O)OC)c1ccccc1Oc1cc(Oc2ccccc2C#N)ncn1,1.55 µM (active) and 2.03 µM (active),
COP(N)(=O)SC (centres undefined),,inactive
Cc1ccc(-c2c(Cl)nc(C#N)n2S(=O)(=O)N(C)C)cc1,,inactive
CC(C)(C)c1ccc(CSc2cnn(C(C)(C)C)c(=O)c2Cl)cc1,1.67 nM (active),
COP(=S)(OC)Oc1nc(Cl)c(Cl)cc1Cl,,inactive
CCCCNC(=O)OCC#CI,4.03 µM (active) and 1.28 µM (active),
CCCCC(CC)COC(=O)c1ccccc1C(=O)OCC(CC)CCCC (centres undefined),3180 nM (active),inactive
C=CCC1=C(C)[C@@H](OC(=O)[C@@H]2[C@@H](C=C(C)C)C2(C)C)CC1=O,,inactive
N#Cc1nn(-c2c(Cl)cc(C(F)(F)F)cc2Cl)c(N)c1S(=O)C(F)(F)F (centres undefined),,inactive
Cc1c(F)c(F)c(COC(=O)C2C(/C=C(\Cl)C(F)(F)F)C2(C)C)c(F)c1F (centres undefined),,inactive
CNC(=O)ON=CC(C)(C)SC,,inactive
CCOC(=O)CC(SP(=S)(OC)OC)C(=O)OCC (centres undefined),,inactive
